# From PubChem BioAssay
# Calls of active or inactive are those of the source.
# Tests used:
# [1] = system: Human papillomavirus type 1a protein E7 (residues 44-93); experiment: small molecules binding HPV E7 44-93 – biochemical, small-molecule microarray, residues 44-93, 635 nm fluorescence, primary screen (AID 1108); details: fluorescence 635 nm, higher = more signal;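 note: E7 fragment applied at 1 µg/mL in TBST for 1 h at 4 C; score combines spot fluorescence with its signal to noise ratio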
# [2] = hepatitis C replication reporter changes, two-sided – Huh7 cells, luciferase reporter, HCV replication inhibitor project, primary screen (AID 1109); details: Huh7 HCV replicon luciferase reporter, 48 h; higher = more signal;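 note: huh7 hepatoma cells harbouring a luciferase neomycin HCV replicon reporter; luciferase luminescence as measure of HCV replicon replication; test concentration not given here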
# [3] = target: Left-right determination factor 2 (Homo sapiens) (UniProt O00292); experiment: small molecules binding LEFTY2 protein – biochemical, small-molecule microarray, 635 nm fluorescence scan, primary screen (AID 1110); details: higher = more signal
# [4] = target: Calmodulin-1 (Homo sapiens) (UniProt P0DP23); experiment: small molecules binding calmodulin-1 with EGTA – biochemical, small-molecule microarray, Cy5-labelled CALM1, profiling panel (AID 1111); details: Cy5-CALM1 binding fluorescence, higher = more signal;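 note: labelled calmodulin applied in Tris saline Tween buffer holding calcium plus EGTA and DTT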
# [5] = target: Calmodulin-1 (Homo sapiens) (UniProt P0DP23); experiment: small molecules binding Ca-loaded calmodulin-1 – biochemical, small-molecule microarray, Cy5-labelled CALM1, plus calcium, artefact control for SMM control-protein annotation, profiling panel (AID 1112); details: Cy5-CALM1 binding fluorescence, higher = more signal;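 note: score merges spot fluorescence with signal to noise from triplicate slides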
# [6] = probe aWnt5a binding to arrayed compounds – biochemical, biotinylated probe, 635/667 nm fluorescence, primary screen (AID 1113); details: small-molecule microarray, higher = more signal;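 note: score merges 667 nm fluorescence intensity with signal-to-noise per printed feature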
# [7] = probe aShh binding to arrayed compounds – biochemical, biotinylated probe, 635/667 nm fluorescence, primary screen (AID 1114); details: small-molecule microarray, higher = more signal;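 note: probe is biotin-labelled aShh protein from a stem cell growth factor screen; measures binding of labelled protein to compounds printed on the slide; score merges feature fluorescence at 667 nm with signal-to-noise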
# [8] = probe aNog binding to arrayed compounds – biochemical, biotinylated probe, 635/667 nm fluorescence, primary screen (AID 1115); details: small-molecule microarray, higher = more signal;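 note: probe is biotinylated aNog protein used at 0.15 µg/mL for 1 h at 4 C; z-score combines 667 nm fluorescence of each spot with its signal to noise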
# [9] = target: Torsin-1A-interacting protein 1 (Homo sapiens) (UniProt Q5JTV8); experiment: compound microarray binding of lysate hLAP1 – cell lysate, small-molecule microarray, COS7 lysate, 635/667 nm fluorescence, primary screen (AID 1116); details: 635 nm fluorescence, higher = more signal
# [10] = target: Alpha-bungarotoxin (Bungarus multicinctus) (UniProt P60615); experiment: compounds binding labelled alpha-BTX control protein – biochemical, small-molecule microarray, Alexa647 label, 635/667 nm fluorescence, artefact control for SMM control protein annotation, profiling panel (AID 1117); details: alpha-BTX-A647 binding fluorescence, higher = more signal
# [11] = target: Albumin (Bos taurus) (UniProt P02769); experiment: compounds binding labelled BSA control protein – biochemical, small-molecule microarray, Alexa647 label, 635/667 nm fluorescence, artefact control for SMM control protein annotation, profiling panel (AID 1118); details: BSA-A647 binding, fluorescence 635 nm, higher = more signal;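 note: score merges 667 nm emission intensity and signal-to-noise per printed compound spot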
# [12] = probe aXIP binding to arrayed compounds – biochemical, NeuroSMM set, 635/667 nm fluorescence, primary screen (AID 1119); details: small-molecule microarray, higher = more signal, called active from +8 up or from −8 down;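 note: probe is the protein aXip251-270 applied at 1 µg/mL to compound-printed slides; binding of probe to printed compounds measured as 667 nm fluorescence plus signal to noise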
# [13] = probe aNOTCH3 binding on compound microarray – biochemical, small-molecule microarray, 635/667 nm fluorescence, primary screen (AID 1120); details: higher = more signal;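 note: probe is a biotin-tagged antibody raised against NOTCH3 rather than NOTCH3 protein; score merges spot fluorescence near 667 nm with spot signal to noise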
# [14] = probe aNOTCH2 binding on compound microarray – biochemical, small-molecule microarray, 635/667 nm fluorescence, primary screen (AID 1121); details: higher = more signal;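 note: score merges feature fluorescence read at 667 nm with its signal to noise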
# [15] = target: Carbonic anhydrase 2 (Homo sapiens) (UniProt P00918); experiment: compounds binding carbonic anhydrase 2 – biochemical, small-molecule microarray, Alexa647-labelled CAII, profiling panel (AID 1122); details: CAII-A647 binding fluorescence, higher = more signal
# [16] = COS7 lysate on small-molecule microarray, probe aHis, 635 nm (AID 1123); details: COS7 cell lysate, fluorescence, higher = more signal;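 note: z-score combines 667nm fluorescence intensity with signal-to-noise per printed compound spot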
# [17] = probe aLAP1 signal on lysate-treated microarray – cell lysate, small-molecule microarray, COS7 lysate, primary screen (AID 1124); details: probe aLAP1, fluorescence, higher = more signal;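 note: lysate comes from COS7 cells expressing LAP1 and is applied at 0.3 µg/mL; score merges spot fluorescence near 667 nm with signal-to-noise over triplicate slides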
# [18] = system: Sam68 (KHDRBS1); experiment: compounds binding KHDRBS1 protein – biochemical, small-molecule microarray, 635 nm fluorescence, primary screen (AID 1125); details: higher = more signal;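 note: score merges 667 nm channel intensity with signal to noise over triplicate slides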
# [19] = system: Chordin-like protein 2 (CHRDL2); experiment: compounds binding chordin-like 2 – biochemical, small-molecule microarray, 635 nm fluorescence, primary screen (AID 1126); details: fluorescence 635 nm, higher = more signal;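 note: printed compound slides probed with Chrdl2 protein at 4 µg/mL for 1 h at 4 C; score merges 667 nm emission intensity with signal to noise over three replicate slides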
# [20] = target: Concanavalin-A (Canavalia ensiformis) (UniProt P02866); experiment: compounds binding concanavalin A lectin – biochemical, small-molecule microarray, Alexa647 label, 635 nm, artefact control for SMM control protein annotation, primary screen (AID 1127); details: ConA-A647 binding fluorescence, higher = more signal;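 note: z combines 667 nm emission intensity with signal-to-noise across three replicate slides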
# Chain of Concanavalin-A (Canavalia ensiformis) (P02866 whole entry, looked up): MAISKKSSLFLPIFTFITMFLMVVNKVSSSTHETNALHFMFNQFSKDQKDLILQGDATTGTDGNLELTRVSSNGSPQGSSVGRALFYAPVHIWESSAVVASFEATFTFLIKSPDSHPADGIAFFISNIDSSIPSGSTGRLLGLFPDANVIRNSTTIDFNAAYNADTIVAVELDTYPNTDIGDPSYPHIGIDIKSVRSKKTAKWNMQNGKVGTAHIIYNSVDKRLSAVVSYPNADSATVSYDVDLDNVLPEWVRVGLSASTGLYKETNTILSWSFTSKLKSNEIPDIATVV
# Chain of Albumin (Bos taurus) (P02769 whole entry, looked up): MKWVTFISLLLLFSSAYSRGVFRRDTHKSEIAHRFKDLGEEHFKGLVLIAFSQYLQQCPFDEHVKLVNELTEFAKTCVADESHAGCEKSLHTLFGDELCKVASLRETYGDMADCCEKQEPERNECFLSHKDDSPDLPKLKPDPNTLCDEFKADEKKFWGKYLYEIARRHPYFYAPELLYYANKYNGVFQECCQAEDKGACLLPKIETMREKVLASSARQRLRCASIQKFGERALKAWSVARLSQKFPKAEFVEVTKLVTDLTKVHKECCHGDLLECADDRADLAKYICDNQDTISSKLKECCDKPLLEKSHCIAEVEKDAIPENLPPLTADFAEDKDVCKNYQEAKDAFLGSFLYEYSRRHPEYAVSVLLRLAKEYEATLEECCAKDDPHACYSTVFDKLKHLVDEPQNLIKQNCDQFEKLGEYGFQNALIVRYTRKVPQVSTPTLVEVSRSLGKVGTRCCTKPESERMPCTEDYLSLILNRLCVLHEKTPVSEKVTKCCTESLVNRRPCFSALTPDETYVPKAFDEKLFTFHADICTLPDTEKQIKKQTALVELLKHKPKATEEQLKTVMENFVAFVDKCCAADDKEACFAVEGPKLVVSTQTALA
# Chain of Alpha-bungarotoxin (Bungarus multicinctus) (P60615 whole entry, looked up): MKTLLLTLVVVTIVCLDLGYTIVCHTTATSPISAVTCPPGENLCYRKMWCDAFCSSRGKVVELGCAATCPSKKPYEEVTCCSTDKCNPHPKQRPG
# Chain of Torsin-1A-interacting protein 1 (Homo sapiens) (Q5JTV8 whole entry, looked up): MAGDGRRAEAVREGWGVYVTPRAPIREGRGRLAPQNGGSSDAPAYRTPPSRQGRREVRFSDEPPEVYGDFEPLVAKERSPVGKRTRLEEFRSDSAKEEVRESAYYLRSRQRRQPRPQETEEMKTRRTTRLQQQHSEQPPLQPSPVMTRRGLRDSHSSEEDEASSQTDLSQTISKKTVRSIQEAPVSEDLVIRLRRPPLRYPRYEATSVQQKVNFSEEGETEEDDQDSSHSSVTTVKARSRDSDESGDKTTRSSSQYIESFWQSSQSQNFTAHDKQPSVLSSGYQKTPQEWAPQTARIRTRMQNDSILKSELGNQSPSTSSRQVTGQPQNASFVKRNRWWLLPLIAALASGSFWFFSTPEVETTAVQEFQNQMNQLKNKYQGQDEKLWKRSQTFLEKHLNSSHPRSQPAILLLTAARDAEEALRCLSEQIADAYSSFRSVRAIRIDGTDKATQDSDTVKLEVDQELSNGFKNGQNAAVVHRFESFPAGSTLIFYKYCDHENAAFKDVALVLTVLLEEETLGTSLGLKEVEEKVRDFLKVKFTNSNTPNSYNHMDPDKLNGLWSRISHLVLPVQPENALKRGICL
# Chain of Left-right determination factor 2 (Homo sapiens) (O00292 whole entry, looked up): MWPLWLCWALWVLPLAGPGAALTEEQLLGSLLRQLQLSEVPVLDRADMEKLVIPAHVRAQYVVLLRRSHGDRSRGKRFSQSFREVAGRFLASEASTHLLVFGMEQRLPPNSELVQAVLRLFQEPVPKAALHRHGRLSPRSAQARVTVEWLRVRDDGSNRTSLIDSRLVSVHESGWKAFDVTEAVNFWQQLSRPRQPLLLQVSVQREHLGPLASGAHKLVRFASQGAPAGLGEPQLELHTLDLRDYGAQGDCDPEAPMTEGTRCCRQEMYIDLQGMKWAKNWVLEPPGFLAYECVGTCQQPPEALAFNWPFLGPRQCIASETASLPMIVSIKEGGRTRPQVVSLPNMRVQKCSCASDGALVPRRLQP
SMILES,composite z-score [1],z-score [2],composite z-score [3],composite z-score [4],composite z-score [5],composite z-score [6],composite z-score [7],composite z-score [8],composite z-score [9],composite z-score [10],composite z-score [11],composite Z-score [12],composite z-score [13],composite z-score [14],composite z-score [15],composite z-score [16],composite z-score [17],composite z-score [18],composite z-score [19],composite z-score [20]
O=C1O[C@H](c2ccccc2)[C@H](c2ccccc2)N2[C@H]1[C@@H](C(=O)N1CCCCCCC1)[C@]1(C(=O)Nc3ccc(C#CCCO)cc31)[C@H]2c1ccc(OCCO)cc1,1.62,-1.64,1.72,3.04,1.63,1.65,2.49,3.39,5.44,4.88,0.853,10.2 (active),2.34,1.12,1.11,5.12,1.12,1.37,1.62,1.19
C=CCOC(=O)[C@@H]1[C@H]2C(=O)O[C@H](c3ccccc3)[C@H](c3ccccc3)N2[C@H](c2ccc(OCCOC(=O)[C@@H]3C[C@@H]4C(=O)N[C@@H](CCCCNC(C)=O)C(=O)N4[C@@H]3c3ccc(O)cc3)cc2)[C@@]12C(=O)Nc1ccc(I)cc12,1.41,-0.66,0.722,0.743,-0.342,-0.0684,0.0098,-0.192,0.6,0.831,-0.427,1.48 (inactive),0.844,-0.0458,0.5,1.86,0.705,1.29,0.986,1.15
C=CC[C@@]1(C(=O)NCCN2CCOCC2)N=C(c2ccc(OCCCO)cc2)O[C@@H]1c1ccccc1,1.46,-1.34,0.902,-0.0984,-0.0501,0.0873,-0.0093,1,1.06,0.991,0.262,-0.288 (inactive),0.291,-0.0907,0.673,2.52,0.871,1.12,1.4,0.608
COc1ccc([Si](C)(C)[C@@H]2[C@@H](CC(=O)N(CCO)Cc3ccccc3)O[C@]3(C(=O)N(Cc4ccc(N5CCOC5=O)cc4)c4ccccc43)[C@H]2C)cc1,0.542,-4.45,0.491,0.515,0.385,-0.0337,0.321,0.264,1.02,0.989,-0.697,0.516 (inactive),-0.063,-0.175,0.469,1.35,-0.211,0.951,0.697,1.08
[N-]=[N+]=NCc1ccccc1[C@H]1OC(c2ccc(OCCCO)cc2)=N[C@@]1(Cc1ccccc1N=[N+]=[N-])C(=O)NCCN1CCOCC1,1.05,-2.34,0.528,1.19,0.305,0.16,0.432,2.06,1.79,1.45,0.701,-0.514 (inactive),0.416,0.105,0.751,2.32,-0.0777,1.29,0.263,1.14
CN1C(=O)C2C=CC(C(O)COCc3ccccc3)N(Nc3ccccc3)C2C1=O (stereo not given),0.372,0.74,0.0615,-0.0981,-0.57,0.0403,-0.0793,1.03,0.661,0.347,0.898,-0.0217 (inactive),0.348,-0.127,0.81,1.44,-0.0468,0.616,-0.142,0.479
COCCCNC(=O)[C@]1(CCS(=O)(=O)c2ccccc2)N=C(c2ccc(OCCCO)cc2)O[C@@H]1c1ccccc1,1.11,-0.995,0.494,1.62,0.214,0.0179,-0.161,-0.315,1.8,1.5,0.88,-0.263 (inactive),0.558,0.284,0.751,2.99,1.75,1.3,0.0923,1.1
C=CC[C@@]1(C(=O)NCC(O)CO)N=C(c2ccc(OCCCO)cc2)O[C@@H]1c1ccccc1 (stereo not given in full),1.21,0.235,-0.834,2.22,0.971,0.512,0.786,-0.419,3.73,2.59,0.814,1.81 (inactive),0.13,-0.0028,0.797,3.84,0.595,1.22,-0.381,-0.237
CC(C)C[C@H]1NC(=O)[C@H](C)NC(=O)[C@@]23C(=O)N[C@@H](Cc4ccccc4)C2[C@H](C)[C@@]2(C)O[C@H]2C3/C=C/C/C=C\CNC1=O (stereo not given in full),0.84,-0.201,-0.206,-0.893,-0.806,-0.166,-0.123,0.202,0.462,-0.086,0.876,-0.155 (inactive),-0.227,-0.172,0.734,-0.38,-0.229,0.371,0.409,-0.565
COC(=O)[C@@]1(Cc2ccccc2)[C@H]2c3cc(C(=O)N4CCCC4)n(CCO)c3C[C@H]2CN1C(=O)c1ccccc1,0.34,-1.02,0.167,2.71,1.07,0.853,0.436,0.922,3.95,1.48,1.03,1.61 (inactive),1.37,0.853,0.841,2.35,1.41,1,0.443,0.886
COC(=O)c1ccc(OC)c(/C=C\CC(CCc2ccccc2)OC(=O)c2ccncc2)c1 (stereo not given),-0.0796,-0.578,1.45,-1.61,-1.72,-0.25,-0.117,-0.385,0.489,1.65,-0.805,0.302 (inactive),-0.26,-0.225,0.388,0.721,0.863,0.0029,1.52,-0.363
